Source: PubChem BioAssay
In the library only some 3.4% were active in any assay of this set; here they are far more common.
MITF inh – human MITF inhibition, primary screen. O75030. AlphaScreen MITF homodimerization, bead proximity signal. inhibition, % at 2.6 µM. 650,000 compounds, 0.91% hits; in the data active = inhibition above about 50%
TEAD-YAP inh – TEAD-YAP interaction inhibition | HEK-TIYL cells, TEAD-Gal4/YAP UAS-luciferase luminescence | inhibition, % at 9.12 µM | 640,000 compounds, 1.4% hits | AID 1259422; in the data active = inhibition above about 32%
GPR151 ag – human GPR151 activation; 650,000 compounds, 1% hits; PathHunter beta-arrestin GPR151 cells, luminescence; Q8TDV0; activation, % at 11.2 µM; in the data active = activation above about 4.9%
FBW7 activator – activators of human E3 ligase FBW7; Q969H0; AlphaScreen FBW7–phospho-cyclin E peptide binding, activator screen; normalized activity (activation), % at 26.1 µM; 650,000 compounds, 0.13% hits; AID 1259310; in the data active = normalized activity above about 1.9%;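 note: purified mutant Fbw7 with reduced substrate affinity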
A number is an active result; – = inactive.

SMILES	MITF inh	TEAD-YAP inh	GPR151 ag	FBW7 activator
Oc1ccc(CCNc2nc(Nc3ccncn3)nc3c2ncn3-c2ccccc2)cc1	–	43	–	–
COc1ccc(-c2cc(-c3ccccc3)nc(SCC(=O)NCc3ccccc3)c2C#N)cc1	–	–	–	–
CCCC(=O)N1CCC(O)(c2cccc(F)c2)CC1	–	–	–	–
Cc1ccc(C(=O)Nc2ncc([N+](=O)[O-])s2)cc1	–	82.0	–	–
O=C(NC1CC1)C1C2C=CC(C2)C1C(=O)OCC(F)(F)C(F)F (configuration not stated)	–	–	–	–
Cc1cc(C(=O)N/N=C/c2ccc(O)c(O)c2O)c(C)o1	52.7	–	–	–
Cc1ccc(C(=O)COC(=O)CN2C(=O)C3C4CCC(C4)C3C2=O)cc1[N+](=O)[O-] (configuration not stated)	–	–	–	–
Cc1cc(C(=O)COC(=O)c2cccc(NS(C)(=O)=O)c2)c(C)n1Cc1ccccc1	–	57.5	–	–
O=C1CCCN1CCCNc1nc(Nc2ccccn2)nc2c1ncn2-c1ccccc1	–	–	–	–
c1ccc(C2=NN3C(C2)c2ccccc2OC3c2ccco2)cc1 (configuration not stated)	–	–	–	–
COc1ccc(CNc2cnc(NCc3ccc(OC)cc3)cn2)cc1	–	–	–	–
CCc1ccc(C(=O)COC(=O)c2ccccc2[N+](=O)[O-])cc1	–	55	–	–
COc1ccc(S(=O)(=O)Oc2c(OC)cc(C=O)cc2OC)cc1	–	39.2	–	–
CCOc1ccc(-c2cc(C(=O)N/N=C/c3ccccc3O)[nH]n2)cc1	–	50	–	–
COc1ccc(/C=C2/SC(=Nc3ccccc3)NC2=O)cc1OC	–	–	–	–
COC(=O)c1c(NC(=O)c2ccc(Cl)cc2)sc2c1CCN(C(C)=O)C2	–	–	–	3.3
O=c1nc(N/N=C/c2ccc(O)cc2)cn[nH]1	–	–	–	–
CN(/N=C1/C(=O)Nc2ccccc21)c1cnc2ccccc2n1	–	–	–	–
O=C(NCc1ccco1)C1CC12CCN(Cc1nc(-c3ccccc3)cs1)CC2 (configuration not stated)	–	55.5	–	–
c1ccc(CN2CCC(N3CCN(Cc4ccccc4)CC3)CC2)cc1	–	–	–	–
COC(=O)c1c(-c2ccc(C)c(C)c2)csc1NC(=O)/C=C/C(=O)O	–	33	–	–
COc1ccc(C(=O)CC2(O)C(=O)N(Cc3ccccc3)c3ccccc32)cc1 (configuration not stated)	–	–	–	–
O=C1Nc2cc(C(=O)N3CCN(Cc4ccc5c(c4)OCO5)CC3)ccc2NC1CSCc1ccc(F)cc1 (configuration not stated)	–	48	–	–
Cc1ccc(CNC(=O)CN(C)S(=O)(=O)c2ccc3c(c2)C(C)(C)C(=O)N3C)cc1	–	–	–	–
CC(C)CC(C(=O)O)N1C(=O)/C(=C\c2cccn2C)SC1=S (configuration not stated)	–	–	–	–
SMILES	MITF inh	TEAD-YAP inh	GPR151 ag	FBW7 activator
Cc1cc(OCCCN2CCNCC2)ccc1[N+](=O)[O-]	–	–	–	–
O=C(NCCCc1ccncc1)C1CC12CCN(C(=O)c1ccc(-n3cccn3)cc1)CC2 (configuration not stated)	–	–	–	–
Cc1ccc(OCC(=O)Nc2ccccc2C(N)=O)c(C(C)(C)C)c1	–	–	–	–
Cc1ccc2nc(N3CCCCC3)c(/C=C3\SC(=S)N(C(C)C)C3=O)c(=O)n2c1	–	–	–	–
CCC/C=N/NC(=O)c1cccc(O)c1	–	33.9	–	–
CCOc1cc(/C=N/N=C2\NC(=O)C(CC(=O)O)S2)ccc1OCc1ccc(F)cc1 (configuration not stated)	–	–	–	–
COc1ccc([N+](=O)[O-])cc1NC(=O)c1cnc(N2CCN(c3ccccn3)CC2)c2ccccc12	–	–	–	–
N=C1SCC(=O)N1c1ncc(Cc2cccc(C(F)(F)F)c2)s1	–	–	–	–
Fc1cc(-c2ccnc(Nc3ccc(-n4ccnn4)cc3)n2)cc(N2CCOCC2)c1	–	–	–	–
COCCCNC(=O)COc1ccc(Cl)c(C)c1	–	–	–	–
CCN1CCN(Cc2cc(Cl)c3cccnc3c2O)CC1	–	47	–	–
CCN(CC)c1ccc2c(c1)OC(N)=C(C#N)C2c1cccc(F)c1 (configuration not stated)	–	68.3	–	–
C=CCn1c(SCC(=O)Nc2nc(C)cs2)nnc1-c1ccc(OC)cc1	–	–	–	–
CN(CC(=O)N1CCCC1)S(=O)(=O)c1ccc2c(c1)c(=O)n(C)c(=O)n2C	–	–	–	–
CCN(CC)CCCNc1nc2ccccc2c2nc(-c3cccnc3)nn12	–	49	–	–
CCOC(=O)N1CCc2c(sc(NC(=O)/C=C/c3cccs3)c2C#N)C1	–	49	–	–
COc1cc(/C=C2\C(=O)N(c3cccc(C(=O)O)c3)N=C2C)c(Br)cc1O	62.3	–	–	–
CC(C)n1cnc2c(NCCO)nc(-c3ccc(C(N)=O)cc3)nc21	–	–	–	–
CCN=C1S/C(=C\c2ccc(-c3cccc(C(=O)O)c3)o2)C(=O)N1CC	–	34	–	–
CC(=O)Nc1cccc(NC(=O)Cn2cnc3c(cnn3-c3ccc(C)c(C)c3)c2=O)c1	–	–	–	–
